From PubChem BioAssay (EPA / NIEHS) come the findings set out here.

Test [1] is described as follows: ATG_E_Box_CIS: Attagene CIS-FACTORIAL HepG2 Assay for human Enhancer Box (E-box) (AID 2282936). Conditions: HepG2 E-box cis-reporter transcription, actives raise or lower the signal. The gist of the method: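 DMSO served as negative control and baseline for bidirectional fitting. Human hepatoma HepG2 cells, transiently transfected with cis-reporter constructs, were dosed 24 h; reporter mRNA read by RT-PCR and capillary electrophoresis.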

Test [2] can be described thus: ATG_M_61_CIS: Attagene CIS-FACTORIAL HepG2 Assay for M61 Transcription Factor (Internal Marker) (AID 2282937). Conditions: HepG2 Attagene CIS-FACTORIAL M61 internal marker reporter; actives raise or lower the signal. The gist of the method:
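Endogenous transcription factor activity in HepG2 is read through transiently transfected cis-element reporter units. After 24 h dosing, RNA undergoes reverse transcription, PCR and primer extension with 6-FAM before capillary electrophoresis; DMSO-referenced bidirectional fit.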

Test [3] can be described thus: ATG_EGR_CIS: Attagene CIS-FACTORIAL HepG2 Assay for human Early Growth Response 1 (EGR1) (AID 2282938). Conditions: HepG2 Attagene CIS-FACTORIAL EGR reporter mRNA; actives raise or lower the signal. In a few lines:
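Activity is taken as induction or loss of reporter mRNA versus DMSO, fitted bidirectionally. Transcripts from cis-regulated reporter units in transiently transfected HepG2 were measured after 24 h by RT-PCR with capillary electrophoresis.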

The nature of test [4]: ATG_ERE_CIS: Attagene CIS-FACTORIAL HepG2 Assay for Estrogen Response Element (ERE) (AID 2282940). Conditions: HepG2 ERE cis-reporter, Attagene RNA transcript; actives raise or lower the signal. The gist of the method: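 Human liver cells (HepG2) bearing transiently transfected, promoter-regulated reporter units were exposed 24 h. Reporter mRNA induction was detected by capillary electrophoresis of labelled RT-PCR products and fitted bidirectionally to DMSO.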

The nature of test [5]: ATG_Ets_CIS: Attagene CIS-FACTORIAL HepG2 Assay for human Erythroblast Transformation Specific (ETS) (AID 2282941). Conditions: HepG2 ETS cis-reporter transcription, actives raise or lower the signal. In a few lines:
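Human HepG2 hepatoma cells were transiently transfected with promoter-driven reporter constructs and treated for 24 hours. Reporter transcripts were quantified by RT-PCR with fluorescent primer extension; bidirectional curve fitting used DMSO as reference.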

The target of test [6] is Hepatocyte nuclear factor 3-beta (Homo sapiens) (UniProt Q9Y261). Put plainly: ATG_FoxA2_CIS: Attagene CIS-FACTORIAL HepG2 Assay for human Forkhead box A2 (FOXA2) (AID 2282942). Conditions: HepG2 cis-reporter transcription factor activity, 24 h; actives raise or lower the signal. In a few lines: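 Reporter transcript induction is measured by fluorescence after capillary electrophoresis of RT-PCR products from HepG2 cells exposed 24 h. Cis-regulated reporter units report endogenous factor activity; curves fitted both directions against DMSO.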
Hepatocyte nuclear factor 3-beta (Homo sapiens), sequence (Q9Y261 whole entry, looked up): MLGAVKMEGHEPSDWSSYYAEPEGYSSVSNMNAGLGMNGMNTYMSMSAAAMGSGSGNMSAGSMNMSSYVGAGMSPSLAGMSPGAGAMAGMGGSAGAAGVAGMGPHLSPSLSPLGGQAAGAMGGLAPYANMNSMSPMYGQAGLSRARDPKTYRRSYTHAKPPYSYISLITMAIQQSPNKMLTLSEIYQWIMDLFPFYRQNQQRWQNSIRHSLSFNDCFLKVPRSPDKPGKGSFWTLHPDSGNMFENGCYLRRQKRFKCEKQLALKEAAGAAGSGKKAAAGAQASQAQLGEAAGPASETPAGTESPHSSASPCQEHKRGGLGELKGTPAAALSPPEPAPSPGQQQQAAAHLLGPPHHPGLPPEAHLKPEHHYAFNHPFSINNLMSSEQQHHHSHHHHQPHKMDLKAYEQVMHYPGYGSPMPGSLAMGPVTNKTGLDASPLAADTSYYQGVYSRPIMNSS

Test [7] in a line: ATG_FoxO_CIS: Attagene CIS-FACTORIAL HepG2 Assay for human Forkhead box O (FoxO) (AID 2282943). Conditions: HepG2 Attagene cis-reporter, FoxO element, mRNA; actives raise or lower the signal. The gist of the method:
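HepG2, transient MRTU transfection (cis element, endogenous TFs). Dose 24 h. TriZol RNA → oligo(dT) RT → PCR → 6-FAM primer extension → HpaI cut → CE. Gain/loss vs DMSO.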

The nature of test [8]: ATG_GATA_CIS: Attagene CIS-FACTORIAL HepG2 Assay for human GATA Binding Protein (AID 2282944). Conditions: HepG2 GATA cis-element reporter, Attagene multiplex mRNA; actives raise or lower the signal. In a few lines:
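Transfected cis-reporter HepG2 cells were treated with chemicals for 24 hours. Total RNA was then converted to cDNA, amplified with reporter-specific primers and analysed by fluorescent capillary electrophoresis, using DMSO-treated wells as baseline.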

Test [9] in a line: ATG_GLI_CIS: Attagene CIS-FACTORIAL HepG2 Assay for human Zinc Finger Protein GLI1 (AID 2282945). Conditions: HepG2, Attagene cis-factorial reporter mRNA, GLI element; actives raise or lower the signal. The gist of the method:
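Bidirectional curve fits relative to DMSO, using reporter mRNA levels from RT-PCR plus capillary electrophoresis. Cells were HepG2 transiently carrying cis-regulated reporter constructs, harvested 24 h after dosing.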

The target in test [10] is Bile acid receptor (Homo sapiens) (UniProt Q96RI1). In words: ATG_IR1_CIS: Attagene CIS-FACTORIAL HepG2 Assay for human Nuclear Receptor Subfamily 1 Group H Member 4 (NR1H4), IR1 submotif (AID 2282946). Conditions: IR1 reporter transcription, actives raise or lower the signal. In a few lines: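 Cells (human HepG2) carry transiently transfected cis-promoter reporter transcription units. Compounds are incubated 24 h, total RNA is reverse-transcribed and amplified, and labelled fragments are resolved by capillary electrophoresis. Curves use DMSO as baseline.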
Bile acid receptor (Homo sapiens), sequence (Q96RI1 whole entry, looked up, the tested form may be a part): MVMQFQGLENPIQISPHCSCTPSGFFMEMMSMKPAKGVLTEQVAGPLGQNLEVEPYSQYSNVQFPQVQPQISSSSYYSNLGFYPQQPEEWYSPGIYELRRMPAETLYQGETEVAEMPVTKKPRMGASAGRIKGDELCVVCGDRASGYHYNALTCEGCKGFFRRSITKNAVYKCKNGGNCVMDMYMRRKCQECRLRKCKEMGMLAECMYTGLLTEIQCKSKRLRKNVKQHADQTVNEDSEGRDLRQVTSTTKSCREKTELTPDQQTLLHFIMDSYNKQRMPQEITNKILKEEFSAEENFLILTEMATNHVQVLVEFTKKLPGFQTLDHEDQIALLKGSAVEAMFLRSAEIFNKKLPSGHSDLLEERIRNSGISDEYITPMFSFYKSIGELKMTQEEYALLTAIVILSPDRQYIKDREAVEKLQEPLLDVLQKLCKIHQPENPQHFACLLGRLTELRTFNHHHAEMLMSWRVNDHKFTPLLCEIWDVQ

Test [11] in a line: ATG_GRE_CIS: Attagene CIS-FACTORIAL HepG2 Assay for human Glucocorticoid Response Elements (GRE) (AID 2282947). Conditions: HepG2 GRE cis-reporter, Attagene multiplex mRNA; actives raise or lower the signal. In a few lines:
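Assay uses human hepatoma HepG2 cells transfected with cis-promoter reporter units, exposed 24 h. mRNA from reporters detected by RT-PCR plus capillary electrophoresis; DMSO serves as negative control and baseline.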

Test [12] is described as follows: ATG_ISRE_CIS: Attagene CIS-FACTORIAL HepG2 Assay for human Interferon Regulatory Factor 1 (IRF1) binding to an Interferon-Stimulated Response Element (ISRE) (AID 2282948). Conditions: HepG2 ISRE cis-reporter (Attagene), mRNA transcription readout; actives raise or lower the signal. In a few lines:
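Cell-based cis-reporter assay; HepG2; 24 h exposure; reporter mRNA by RT-PCR plus capillary electrophoresis fluorescence; activity in either direction scored relative to DMSO.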

A short description of test [13]: ATG_M_32_CIS: Attagene CIS-FACTORIAL HepG2 Assay for M32 Transcription Factor (Internal Marker) (AID 2282949).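 Also: background control marker of the multiplexed CIS panel rather than a real target.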 Conditions: HepG2 Attagene cis-factorial M32 reporter, mRNA; actives raise or lower the signal. In a few lines: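 Internal background marker read-out: RT-PCR/capillary electrophoresis fluorescence of reporter transcripts from transiently transfected HepG2 cells after 24 h chemical exposure. Activity fitted bidirectionally relative to DMSO negative control.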

Test [14] is described as follows: ATG_M_06_CIS: Attagene CIS-FACTORIAL HepG2 Assay for M06 Transcription Factor (Internal Marker) (AID 2282950). Conditions: HepG2 Attagene CIS-FACTORIAL M06 internal marker reporter; actives raise or lower the signal. The gist of the method:
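Cells (HepG2, transiently carrying cis-driven reporter units) receive chemical for 24 h before RNA isolation. Reporter cDNA is PCR-amplified, FAM-labelled by primer extension, HpaI-digested and sized on a capillary analyser.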

In test [15] the target is Hypoxia-inducible factor 1-alpha (Homo sapiens) (UniProt Q16665). Put plainly: ATG_HIF1a_CIS: Attagene CIS-FACTORIAL HepG2 Assay for human Hypoxia Inducible Factor 1 (HIF1A) (AID 2282951). Conditions: HepG2 Attagene cis-factorial HIF1a reporter transcription; actives raise or lower the signal. In a few lines:
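Fluorescence intensity of capillary-separated, 6-FAM-labelled reporter amplicons gives mRNA induction in HepG2 cells carrying transfected cis-promoter reporter units; cells exposed 24 h, responses fitted up or down from DMSO.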

Test [16] has as its target Hepatocyte nuclear factor 6 (Homo sapiens) (UniProt Q9UBC0). In words: ATG_HNF6_CIS: Attagene CIS-FACTORIAL HepG2 Assay for human Hepatocyte Nuclear Factor 6 (HNF6) (AID 2282952). Conditions: HepG2 Attagene cis-factorial HNF6 reporter transcription; actives raise or lower the signal. In a few lines:
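Reporter mRNA induction or loss in HepG2 after 24 h exposure; transient cis-MRTU transfection; fragments quantified by capillary electrophoresis; bidirectional analysis, DMSO as negative control.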

Test [17] concerns the target Heat shock factor protein 1 (Homo sapiens) (UniProt Q00613). In words: ATG_HSE_CIS: Attagene CIS-FACTORIAL HepG2 Assay for human Heat Shock Transcription Factor 1 (HSE) (AID 2282953). Conditions: HepG2 HSE cis-reporter, Attagene RNA transcription; actives raise or lower the signal. The gist of the method:
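Liver-derived HepG2 cells carry transiently introduced multiple reporter units governed by cis promoters. Reporter RNA measured 24 h post-dose through reverse transcription, PCR amplification, fluorescent labelling and capillary electrophoresis, normalised to DMSO.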

Test [18] can be described thus: ATG_MRE_CIS: Attagene CIS-FACTORIAL HepG2 Assay for human Metal Responsive Element (MRE) (AID 2282954). Conditions: HepG2 MRE cis-reporter transcription, Attagene multiplex; actives raise or lower the signal. In a few lines: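 After a 24 h chemical exposure, transiently transfected HepG2 cells yield RNA whose reporter sequences are amplified, FAM-labelled and sized by capillary electrophoresis. Curves are fitted bidirectionally relative to DMSO.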

The nature of test [19]: ATG_PBREM_CIS: Attagene CIS-FACTORIAL HepG2 Assay for human Phenobarbital-responsive Enhancer Module (PBREM) (AID 2282955). Conditions: HepG2 PBREM cis-reporter, Attagene multiplexed transcription; actives raise or lower the signal. In a few lines:
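Cells were transfected with cis-element reporter units and treated for 24 h, after which RNA was extracted and reporter transcripts measured by RT-PCR and capillary electrophoresis.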

A structure can be active in one record and inactive in another. Active and inactive are the calls of the source. The calls were made as follows: active = hit-call score of the fitted dose curve at least 0.9, where 1 is the maximum; inactive = score below 0.9.

Hypoxia-inducible factor 1-alpha (Homo sapiens), sequence (Q16665 whole entry, looked up): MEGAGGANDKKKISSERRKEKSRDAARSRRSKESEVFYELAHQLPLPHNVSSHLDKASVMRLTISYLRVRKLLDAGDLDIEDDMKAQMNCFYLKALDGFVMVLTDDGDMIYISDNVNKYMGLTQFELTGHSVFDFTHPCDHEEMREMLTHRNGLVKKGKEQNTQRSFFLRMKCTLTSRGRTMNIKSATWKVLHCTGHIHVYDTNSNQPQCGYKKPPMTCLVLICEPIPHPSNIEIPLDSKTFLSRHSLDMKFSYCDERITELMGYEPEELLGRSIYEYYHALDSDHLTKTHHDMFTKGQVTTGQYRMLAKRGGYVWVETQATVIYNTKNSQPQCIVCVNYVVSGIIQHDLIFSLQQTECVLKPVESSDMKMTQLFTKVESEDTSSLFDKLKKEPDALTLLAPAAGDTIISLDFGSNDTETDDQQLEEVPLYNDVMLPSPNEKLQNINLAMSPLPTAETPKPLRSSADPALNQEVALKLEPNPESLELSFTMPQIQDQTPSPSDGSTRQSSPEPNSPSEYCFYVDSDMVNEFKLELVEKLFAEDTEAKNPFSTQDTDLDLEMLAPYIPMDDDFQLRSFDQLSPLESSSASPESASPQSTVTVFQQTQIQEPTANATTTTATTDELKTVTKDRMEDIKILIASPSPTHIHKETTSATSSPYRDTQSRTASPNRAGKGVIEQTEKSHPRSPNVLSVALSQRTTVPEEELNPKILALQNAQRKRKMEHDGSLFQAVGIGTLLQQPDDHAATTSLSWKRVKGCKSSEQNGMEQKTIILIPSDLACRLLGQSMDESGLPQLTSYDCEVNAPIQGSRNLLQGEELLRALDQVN
Hepatocyte nuclear factor 6 (Homo sapiens), sequence (Q9UBC0 whole entry, looked up, the tested form may be a part): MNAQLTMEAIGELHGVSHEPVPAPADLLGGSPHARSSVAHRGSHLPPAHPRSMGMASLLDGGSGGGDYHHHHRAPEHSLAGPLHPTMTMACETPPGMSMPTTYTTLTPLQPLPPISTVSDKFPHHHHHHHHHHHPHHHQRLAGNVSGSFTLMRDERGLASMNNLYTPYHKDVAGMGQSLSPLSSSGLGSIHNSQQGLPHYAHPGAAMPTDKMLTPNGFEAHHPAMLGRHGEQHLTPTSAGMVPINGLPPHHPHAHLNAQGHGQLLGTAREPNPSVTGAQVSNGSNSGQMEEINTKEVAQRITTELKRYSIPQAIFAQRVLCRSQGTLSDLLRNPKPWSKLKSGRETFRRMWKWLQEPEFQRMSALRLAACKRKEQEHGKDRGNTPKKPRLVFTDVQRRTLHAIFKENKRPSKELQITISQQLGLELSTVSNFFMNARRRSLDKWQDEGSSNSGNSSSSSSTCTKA
Heat shock factor protein 1 (Homo sapiens), sequence (Q00613 whole entry, looked up): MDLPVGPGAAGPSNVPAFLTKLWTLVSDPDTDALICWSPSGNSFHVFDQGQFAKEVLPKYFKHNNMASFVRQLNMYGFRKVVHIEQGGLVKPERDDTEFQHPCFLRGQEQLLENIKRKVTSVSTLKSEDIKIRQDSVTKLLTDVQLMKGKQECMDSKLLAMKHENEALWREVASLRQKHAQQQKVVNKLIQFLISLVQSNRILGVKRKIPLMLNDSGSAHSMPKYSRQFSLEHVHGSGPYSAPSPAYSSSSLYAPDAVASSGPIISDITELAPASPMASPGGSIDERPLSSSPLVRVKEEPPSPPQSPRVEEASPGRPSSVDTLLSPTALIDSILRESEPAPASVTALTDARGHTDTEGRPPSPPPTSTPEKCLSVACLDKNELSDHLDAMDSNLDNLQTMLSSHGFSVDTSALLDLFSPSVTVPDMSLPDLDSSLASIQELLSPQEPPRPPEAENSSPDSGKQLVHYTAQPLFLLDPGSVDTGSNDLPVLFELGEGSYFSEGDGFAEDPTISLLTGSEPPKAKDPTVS

Usually AC50 stands for the concentration at which the activity in the assay is half-maximal. On to `O=C(Nc1ccc(Cl)cc1)Nc1ccc(Cl)c(Cl)c1`, for which the result in test [1], in test [2], in test [3], in test [4], in [5] and in test [6] was inactive. Moreover, the molecule was called inactive in [7], in test [8], in test [9], in test [10], in [11] and in test [13]. In addition, the molecule was called inactive in [14], in [15], in [16], in test [17], in [18] and in test [19]. The AC50 in test [12] was 5.89 µM (active).

In the case of `Cc1cccc2ccccc12`, the outcome in test [1], in [2], in test [3], in test [4], in test [5] and in test [6] was inactive. The molecule was classed as inactive in test [8], in test [9], in test [10], in test [12], in [13] and in test [14]. For the same molecule, the molecule was called inactive in test [15], in test [16], in test [17], in [18] and in [19]. In addition, the AC50 in test [4] is 76.8 µM (active).

Turning to `CCCCCCCCOC(=O)c1cc(O)c(O)c(O)c1`, the result in test [1], in [2], in test [3], in [4], in test [5] and in test [6] was inactive. Further, the molecule was classed as inactive in test [8], in [9], in test [10], in test [11], in test [12] and in test [13]. The call in test [14], in test [16], in test [17], in [18] and in [19] was inactive. Besides, the AC50 in test [15] is 16.9 µM (active).

Regarding `C[C@]12CC[C@@H]3c4ccc(O)cc4CC[C@H]3[C@@H]1CCC2=O`, the outcome in test [1], in [2], in test [3], in test [5], in test [6] and in test [8] was inactive. Further, the molecule was classed as inactive in [9], in [10], in [12], in test [13], in [14] and in [15]. Also, the call in test [16], in [17] and in [18] was inactive.

Regarding `O=C(OCCCCCCOC(=O)c1ccccc1)c1ccccc1`, the result in test [1], in test [2], in test [3], in [4], in [5] and in test [6] was inactive. The outcome in test [8], in test [9], in test [10], in [11], in test [12] and in test [13] was inactive. Moreover, the molecule was called inactive in test [14], in test [15], in test [16], in test [17], in test [18] and in test [19].

With `CCCOC(=O)c1cc(O)c(O)c(O)c1`, the outcome in test [1], in test [2], in test [3], in test [5], in test [6] and in test [7] was inactive. Further, the molecule was called inactive in [8], in test [9], in [10], in [11], in test [12] and in test [13]. For the same molecule, the outcome in test [14], in test [16], in [17], in test [18] and in [19] was inactive. Further, the concentration at half-maximal activity (AC50) in [4] is 12.4 µM (active); in test [15] it was 65.1 µM (active).

`Cc1occc1C(=O)Nc1ccc(C(=O)N2CCC(F)(F)/C(=C\C(=O)N3CCC(N4CCCCC4)CC3)c3ccccc32)cc1`: the AC50 in [1] was 27.4 µM (active); in test [3], 34.5 µM (active); in test [5], 55.9 µM (active); in [6], 34.5 µM (active); in test [8] it was 46.7 µM (active); in [11], 57.8 µM (active). Besides, the results for the AC50 in [12], in test [16] and in test [18] were 34.5 µM (active), 49.8 µM (active) and 23.7 µM (active), respectively. In addition, the molecule was called inactive in test [2], in test [4], in [9], in test [10], in test [13] and in [14]. Besides, the result in test [15] and in [19] was inactive.
